Results: PubChem BioAssay (EPA / NIEHS)
Activity calls are given as the source filed them. Rule for the calls: active = hit-call score of the fitted dose curve at least 0.9, where 1 is the maximum; inactive = score below 0.9.

The molecules below were run on JUN Transcription Factor, JUN (gene 3725) (assay: LTEA_HepaRG_JUN: Life Technologies and Expression Analysis (LTEA) Assay for JUN Transcription Factor using HepaRG (AID 2283513)). Settings: mRNA level, 48 h; actives raise or lower the signal.
Protocol: LTEA_HepaRG is a cell based, multiplexed-readout assay that uses HepaRG, a human liver cell line, with measurements taken at 48 hours after chemical dosing on a 96-well plate.LTEA_HepaRG_JUN is one of 102 assay component(s) measured in the LTEA HepaRG cell culture assay. It is a marker of Cell proliferation, survival, death.Data from the assay component LTEA_HepaRG_JUN was analyzed into 1 endpoint. This assay endpoint, LTEA_HepaRG_JUN, was analyzed with bidirectional fitting relative to DMSO as the negative control and baseline of activity. Using a type of inducible reporter, measures of mRNA induction for gain or loss-of-signal activity can be used to understand regulation of transcription factor activity. To generalize the intended target to other relatable targets, this assay endpoint is annotated to the dna binding intended target family, where the subfamily is basic leucine zipper.
A total of 1060 chemcials from the ToxCast library were tested in eight-point concentration-response experiments. Cell culture and cytotoxicity assays were conducted at Thermo Fisher Scientific's Custom Services facility (Madison, WI). A single lot of human HepaRG cells (Thermo Fisher Scientific, Frederick, MD) was used for the cell culture experiments. 96-well format collagen type I coated plates of human HepaRG cells were prepared using established methods. Briefly, cryopreserved HepaRG cells were thawed, plated at a density of approximately 100,000 cells/well in HepaRG Thaw, Plate, and General Purpose media (HPRG770, Thermo Fisher Scientific), and incubated for 48 hours. 0.5% DMSO was selected as vehicle control to balance the requisite need of DMSO in HepaRG cultures to maintain differentiation (for example, baseline metabolism, proportions of hepatocytes vs. cholangiocytes), while enabling further hepatic receptor pathway activation (for example, PXR and CAR) in response to chemical exposure. 48 hours after plating, the culture medium was replaced with HepaRG Serum-Free Incudtion Media. Cells were exposed to each test chemical in duplicate and maintained in CO2 incubators for another 48 hours. Chemical plates were thawed to room temperature and 200x concentrations of treatment groups were prepared. 8-point conentration-reponse curves were made with the highest exposure at 100 uM, followed by half-log dilutions, all in 0.5% DMSO. Each test plate contained variouse controls, induction positive controls (1mM phenobarbital), cytotoxicity positive controls ([…] aflatoxin B1), vehicle controls (0.5% DMSO), and total lysis controls (0.5% DMSO). Cell morphology images were taken using an Essen IncuCyte FLR automated microscope, with six 96-well plates imaged in about 24 minutes. Images were captured and exported and JPEG files. Spent culture media was transfered to black-well plates for the LDH assay, and remaining media was sorted at -80 C for later use. Cells were treated with RLT buffer and frozen until shipped for gene expression analysis. Total RNA was isolated from the cell suspension in 75 uL of Buffer RLT (Qiagen, Germantown, MD 20874) by Quintiles/Expression Analysis (Durham, NC) using a custom isolation procedure. Total RNA from each plate well was transferred to a preamplification plate. Fluidigm's 96.96 Dynamic ArrayTM (Fluidigm, Amsterdam, the Netherlands) technology was used for gene expression analyses by quantitative reverse transcription polymerase chain reaction (qRT-PCR, performed by Quintiles/Expression Analysis, Durham, NC)89. Standard TaqManTM Assays (Applied Biosystems/ThermoFisher Scientific, Foster City, CA) were used to assess the expression of 93 genes selected based on their selectivity and sensitivity to important hepatic receptors known to be modulated by environmental chemicals; importance in human hepatocyte functionality; and hepatotoxicity. […]

SMILES | outcome | AC50
O=[N+]([O-])c1cc(C(F)(F)F)c(Cl)c([N+](=O)[O-])c1Nc1ncc(C(F)(F)F)cc1Cl | inactive | 
COP(=O)(OC)OC(Br)C(Cl)(Cl)Br (stereo not given) | inactive | 
CC(=NC#N)N(C)Cc1ccc(Cl)nc1 | inactive | 
CCC(=O)Nc1ccc(Cl)c(Cl)c1 | inactive | 
C=C(C)[C@H]1Cc2c(ccc3c2O[C@@H]2COc4cc(OC)c(OC)cc4[C@@H]2C3=O)O1 |  | 17.8 µM (active)
CC1(C(=O)Nc2ccc(O)c(Cl)c2Cl)CCCCC1 | inactive | 
CCOP(=S)(OCC)Oc1ccc2c(C)c(Cl)c(=O)oc2c1 | inactive | 
CNC(=O)ON=C(C)SC | inactive | 
CC(C)=CC1C(C(=O)OCN2C(=O)C3=C(CCCC3)C2=O)C1(C)C (stereo not given) | inactive | 
CCC(CC)Nc1c([N+](=O)[O-])cc(C)c(C)c1[N+](=O)[O-] | inactive | 
CCc1cnc(C2=NC(C)(C(C)C)C(=O)N2)c(C(=O)O)c1 (stereo not given) | inactive | 
CCCSP(=O)(OCC)SCCC | inactive | 
C#CC(C)(C)NC(=O)c1cc(Cl)cc(Cl)c1 | inactive | 
CCOC(=O)COc1cc(-c2nn(C)c(OC(F)F)c2Cl)c(F)cc1Cl | inactive | 
CCOP(=O)(NC(C)C)Oc1ccc(SC)c(C)c1 (stereo not given) | inactive | 
CC(C1CC1)C(O)(Cn1cncn1)c1ccc(Cl)cc1 (stereo not given) | inactive | 
CCOP(=S)(OCC)Oc1ccc([N+](=O)[O-])cc1 | inactive | 
C[N+]1(C)CCCCC1 | inactive | 
Nc1c(Cl)cc([N+](=O)[O-])cc1Cl | inactive | 
COP(=O)(OC)SCn1c(=O)oc2cc(Cl)cnc21 | inactive | 

SMILES | outcome | AC50
CSc1nc(NC(C)C)nc(NC(C)C)n1 | inactive | 
C[Si](Cn1cncn1)(c1ccc(F)cc1)c1ccc(F)cc1 | inactive | 
CNC(=O)Oc1cccc2c1OC(C)(C)O2 | inactive | 
CCCCOC(=O)[C@@H](C)Oc1ccc(Oc2ccc(C#N)cc2F)cc1 | inactive | 
C#CCC1=C(C)C(OC(=O)C2C(C=C(C)C)C2(C)C)CC1=O (stereo not given) | inactive | 
N#CSCSC#N | inactive | 
CCNc1nc(Cl)nc(NC(C)(C)C#N)n1 | inactive | 
CCc1cccc(CC)c1N(COC)C(=O)CCl | inactive | 
O=C(O)c1cc(Oc2ccc(C(F)(F)F)cc2Cl)ccc1[N+](=O)[O-] | inactive | 
COP(=O)(OC)C(O)C(Cl)(Cl)Cl (stereo not given) | inactive | 
CCCCSP(=O)(SCCCC)SCCCC | inactive | 
CNC(=O)ON=C(SC)C(=O)N(C)C | inactive | 
COP(=O)(NC(C)=O)SC (stereo not given) | inactive | 
COc1ccc(C(=CC(=O)N2CCOCC2)c2ccc(Cl)cc2)cc1OC | inactive | 
CCCSP(=O)(OCC)Oc1ccc(Br)cc1Cl (stereo not given) | inactive | 
CCOP(=O)(SC(C)CC)N1CCSC1=O (stereo not given) | inactive | 
CN(C)[C@@H]1C(=O)C(C(N)=O)=C(O)[C@@]2(O)C(=O)C3=C(O)c4c(O)cccc4[C@@](C)(O)[C@H]3[C@H](O)[C@@H]12 | inactive | 
Nc1nc(N)nc(NC2CC2)n1 | inactive | 
CCCOCC(=Nc1ccc(Cl)cc1C(F)(F)F)n1ccnc1 |  | 73.1 µM (active)
CCOP(=S)(Oc1cnc(C(C)(C)C)nc1)OC(C)C (stereo not given) | inactive | 
